Results reported in PMC9911399, “Two distinct binding modes provide the RNA-binding protein RbFox with extraordinary sequence specificity”.
Substitutions are numbered along the chain they refer to; changes in the protein carry UniProt numbers. Whole data set: some 16,000 sequences, median “ka relative to ugcaugu” near 0.0091, cut for the highest 2% near 0.032. The list comes from a sample in which the highest values are over-represented; it also holds similar and randomly drawn sequences.

T1: RBFOX1 RRM (Homo sapiens, UniProt Q9NWB1 109-208)
T1 sequence: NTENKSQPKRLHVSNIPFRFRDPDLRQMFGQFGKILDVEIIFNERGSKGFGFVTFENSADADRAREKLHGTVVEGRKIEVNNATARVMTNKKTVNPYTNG

B1: CAUAACG (DNA:RNA)
RNA: GGGAGACCGGAAUUCAGAUUGUCCCAUAACGUUAAAUCCCGUCGUAGCCACCA
DNA 1: CAATCTGAATTCCGGTCTCCC
DNA 2: TGGTGGCTACGACGGGATT
B2: UGGGCUG (DNA:RNA)
RNA: B1 RNA with C25U, A26G, U27G, A28G, A29C, C30U
DNA 1: CAATCTGAATTCCGGTCTCCC
DNA 2: TGGTGGCTACGACGGGATT
B3: UGGGGGC (DNA:RNA)
RNA: GGGAGACCGGAAUUCAGAUUGUCCUGGGGGCUUAAAUCCCGUCGUAGCCACCA
DNA 1: CAATCTGAATTCCGGTCTCCC
DNA 2: TGGTGGCTACGACGGGATT
B4: UGUGGGC (DNA:RNA)
RNA: B3 RNA with G27U
DNA 1: CAATCTGAATTCCGGTCTCCC
DNA 2: TGGTGGCTACGACGGGATT
B5: CACUUGC (DNA:RNA)
RNA: B1 RNA with U27C, A28U, A29U, C30G, G31C
DNA 1: CAATCTGAATTCCGGTCTCCC
DNA 2: TGGTGGCTACGACGGGATT
B6: AUAUGCA (DNA:RNA)
RNA: B1 RNA with C25A, A26U, U27A, A28U, A29G, G31A
DNA 1: CAATCTGAATTCCGGTCTCCC
DNA 2: TGGTGGCTACGACGGGATT
B7: GGAUGCC (DNA:RNA)
RNA: B3 RNA with U25G, G27A, G28U, G30C
DNA 1: CAATCTGAATTCCGGTCTCCC
DNA 2: TGGTGGCTACGACGGGATT
B8: GUAUGCC (DNA:RNA)
RNA: B3 RNA with U25G, G26U, G27A, G28U, G30C
DNA 1: CAATCTGAATTCCGGTCTCCC
DNA 2: TGGTGGCTACGACGGGATT
B9: CCAUGCC (DNA:RNA)
RNA: B1 RNA with A26C, U27A, A28U, A29G, G31C
DNA 1: CAATCTGAATTCCGGTCTCCC
DNA 2: TGGTGGCTACGACGGGATT
B10: GCAUGCC (DNA:RNA)
RNA: B3 RNA with U25G, G26C, G27A, G28U, G30C
DNA 1: CAATCTGAATTCCGGTCTCCC
DNA 2: TGGTGGCTACGACGGGATT
B11: ACAUGCG (DNA:RNA)
RNA: B1 RNA with C25A, A26C, U27A, A28U, A29G
DNA 1: CAATCTGAATTCCGGTCTCCC
DNA 2: TGGTGGCTACGACGGGATT
B12: GGAUGCA (DNA:RNA)
RNA: B3 RNA with U25G, G27A, G28U, G30C, C31A
DNA 1: CAATCTGAATTCCGGTCTCCC
DNA 2: TGGTGGCTACGACGGGATT
B13: GCAUGCG (DNA:RNA)
RNA: B1 RNA with C25G, A26C, U27A, A28U, A29G
DNA 1: CAATCTGAATTCCGGTCTCCC
DNA 2: TGGTGGCTACGACGGGATT
B14: GCAUCCC (DNA:RNA)
RNA: B1 RNA with C25G, A26C, U27A, A28U, A29C, G31C
DNA 1: CAATCTGAATTCCGGTCTCCC
DNA 2: TGGTGGCTACGACGGGATT
B15: GUAUGCA (DNA:RNA)
RNA: B1 RNA with C25G, A26U, U27A, A28U, A29G, G31A
DNA 1: CAATCTGAATTCCGGTCTCCC
DNA 2: TGGTGGCTACGACGGGATT
B16: CGAUGCC (DNA:RNA)
RNA: B3 RNA with U25C, G27A, G28U, G30C
DNA 1: CAATCTGAATTCCGGTCTCCC
DNA 2: TGGTGGCTACGACGGGATT
B17: GGAUGCG (DNA:RNA)
RNA: B1 RNA with C25G, A26G, U27A, A28U, A29G
DNA 1: CAATCTGAATTCCGGTCTCCC
DNA 2: TGGTGGCTACGACGGGATT
B18: AGGAUUU (DNA:RNA)
RNA: B3 RNA with U25A, G28A, G29U, G30U, C31U
DNA 1: CAATCTGAATTCCGGTCTCCC
DNA 2: TGGTGGCTACGACGGGATT
B19: CUUUGGG (DNA:RNA)
RNA: B1 RNA with A26U, A28U, A29G, C30G
DNA 1: CAATCTGAATTCCGGTCTCCC
DNA 2: TGGTGGCTACGACGGGATT
B20: GAACCCA (DNA:RNA)
RNA: B1 RNA with C25G, U27A, A28C, A29C, G31A
DNA 1: CAATCTGAATTCCGGTCTCCC
DNA 2: TGGTGGCTACGACGGGATT

Biological target: T1, RBFOX1 RRM
Assay: EMSA; HiTS-Eq, 1 nM pool, 10 min; buffer printed only for the single-RNA assays: 10 mM Tris pH 7.5, 150 mM NaCl, 3.4 mM EDTA, 0.001% NP-40, 30 C
Conditions: tags: His6 N-terminal (pET28a); label: 5' 32P
In short: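 These values rest on relative association constants, computed from read-count changes of each RNA species versus the control reaction and normalised to the cognate motif. Reads came from free RNA recovered by 8% native PAGE after purified RbFox RRM (wild type or mutant) at increasing concentrations was equilibrated for 10 min in 50 µL with 1 nM of a 5′-radiolabelled pool with 7 randomized nucleotides and DNA-annealed flanks.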

Question: With B1 as the binder, how does the binding signal read?
Answer: 0.00316 KA relative to UGCAUGU

Question: How did the binding signal turn out when B2 was run?
Answer: 0.039 KA relative to UGCAUGU

Question: For B3, which binding signal is on record?
Answer: 0.014 KA relative to UGCAUGU

Question: B4 was tested. Which binding signal did it give?
Answer: 0.0102 KA relative to UGCAUGU

Question: How did the binding signal turn out when B5 was run?
Answer: 0.00965 KA relative to UGCAUGU

Question: B6 was tested. Which binding signal did it give?
Answer: 0.0145 KA relative to UGCAUGU

Question: With B7 as the binder, how does the binding signal read?
Answer: 0.0339 KA relative to UGCAUGU

Question: B8 was tested. Which binding signal did it give?
Answer: 0.0139 KA relative to UGCAUGU

Question: B9 was tested. Which binding signal did it give?
Answer: 0.00772 KA relative to UGCAUGU

Question: How did the binding signal turn out when B10 was run?
Answer: 0.829 KA relative to UGCAUGU

Question: B11 was tested. Which binding signal did it give?
Answer: 0.00768 KA relative to UGCAUGU

Question: B12 was tested. Which binding signal did it give?
Answer: 0.0274 KA relative to UGCAUGU

Question: With B13 as the binder, how does the binding signal read?
Answer: 0.916 KA relative to UGCAUGU

Question: Which binding signal does the source give for B14 here?
Answer: 0.0182 KA relative to UGCAUGU

Question: With B15 as the binder, how does the binding signal read?
Answer: 0.0319 KA relative to UGCAUGU

Question: How did the binding signal turn out when B16 was run?
Answer: 0.012 KA relative to UGCAUGU

Question: For B17, which binding signal is on record?
Answer: 0.0222 KA relative to UGCAUGU

Question: For B18, which binding signal is on record?
Answer: 0.0177 KA relative to UGCAUGU

Question: How did the binding signal turn out when B19 was run?
Answer: 0.00295 KA relative to UGCAUGU

Question: B20 was tested. Which binding signal did it give?
Answer: 0.00229 KA relative to UGCAUGU
